Data published in PubChem BioAssay (NCI).
The panel holds about 79,000 compounds, 15% with a hit somewhere; the sample as a whole holds those more often. Activity calls are given as the source filed them. Cut-off read from the data, not from the text of the source: active = growth inhibition above about 70%; inactive = the rest.

How the values were obtained:
[1] = NCI Yeast Anticancer Drug Screen. Data for the wt1 strain (AID 149);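 note: 0% = growth of vehicle-treated wt1 cultures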; conditions: S. cerevisiae wt1 strain (SPY 50644) growth inhibition, stronger effect = higher value
Outline: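 The wt1 strain was treated with compounds, and growth was compared with vehicle-treated cultures to give inhibition.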

[2] = NCI Yeast Anticancer Drug Screen. Data for the rad50EPP+ strain (AID 151);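 note: 0% = growth of vehicle-treated control cultures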; conditions: S. cerevisiae rad50 mutant strain, stronger effect = higher value
Outline: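 Read-out is yeast growth inhibition relative to vehicle; cells used were the rad50EPP+ strain.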

[3] = NCI Yeast Anticancer Drug Screen. Data for the mgt1 strain (AID 153); conditions: S. cerevisiae mgt1 mutant growth inhibition, stronger effect = higher value
Outline: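 Measured: inhibition of mgt1 yeast growth by compound, normalized to vehicle-treated cultures.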

[4] = NCI Yeast Anticancer Drug Screen. Data for the rad50 strain (AID 155);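 note: 0% = growth of vehicle-only cultures of the same strain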; conditions: S. cerevisiae rad50 strain growth inhibition, stronger effect = higher value
Outline: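 Cells are treated with compound, grown, and their growth is then scored against vehicle-only cultures of the same repair-deficient yeast strain.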

[5] = NCI Yeast Anticancer Drug Screen. Data for the mec2-1 strain (AID 157); conditions: S. cerevisiae mec2-1 strain, stronger effect = higher value
Outline: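 Using mec2-1 yeast: add compound, measure growth, express inhibition versus vehicle-treated cultures.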

[6] = NCI Yeast Anticancer Drug Screen. Data for the rad14 strain (AID 159);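 note: 0% = growth of vehicle-treated control cultures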; conditions: S. cerevisiae rad14 strain growth inhibition, stronger effect = higher value
Outline: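 Readout: yeast growth inhibition, referenced to vehicle-only cultures. Strain bears a defined alteration in DNA damage repair.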

[7] = NCI Yeast Anticancer Drug Screen. Data for the sgs1 mgt1 strain (AID 161);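 note: 0% = growth of cultures given vehicle only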; conditions: S. cerevisiae sgs1 mgt1 strain, stronger effect = higher value
Outline: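 Growth of a repair-deficient yeast mutant was monitored after compound treatment and expressed as inhibition relative to vehicle-treated cultures.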

[8] = NCI Yeast Anticancer Drug Screen. Data for the bub3 strain (AID 167); conditions: S. cerevisiae bub3 mutant strain, stronger effect = higher value
Outline: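 Part of a panel of yeast mutants defective in DNA damage repair or cell cycle regulation. Each strain is grown with compound, and inhibition is calculated relative to solvent-treated cultures.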

[9] = NCI Yeast Anticancer Drug Screen. Data for the wt2 strain (AID 169);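 note: 0% = growth of vehicle-treated yeast cultures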; conditions: S. cerevisiae wt2 strain growth inhibition, stronger effect = higher value
Outline: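 Treated yeast vs. vehicle-treated yeast: growth inhibition determined.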

[10] = NCI Yeast Anticancer Drug Screen. Data for the mlh1 strain (AID 171);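 note: 0% = growth of vehicle-treated control cultures of the same strain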; conditions: S. cerevisiae mlh1 strain growth inhibition, stronger effect = higher value
Outline: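 A yeast strain with a defined genetic lesion serves as the test organism. Cultures receive compound or vehicle, and growth is measured.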

[11] = NCI Yeast Anticancer Drug Screen. Data for the sgs1 strain (AID 173);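 note: 0% = growth of vehicle-only control cultures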; conditions: S. cerevisiae sgs1 mutant, stronger effect = higher value
Outline: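 A genetically defined yeast mutant is incubated with the test compound, and its growth is compared to that of the same strain given vehicle.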

[12] = NCI Yeast Anticancer Drug Screen. Data for the mlh1 rad18 strain (AID 175); conditions: S. cerevisiae mlh1 rad18 strain growth inhibition, stronger effect = higher value
Outline: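 Steps: expose repair-defective yeast to compound; measure growth; express inhibition against vehicle-treated controls.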

[13] = NCI Yeast Anticancer Drug Screen. Data for the rad18 strain (AID 177); conditions: S. cerevisiae rad18 mutant growth inhibition, stronger effect = higher value
Outline: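 Measured value is growth inhibition of a yeast strain bearing a DNA repair alteration, referenced to vehicle-treated cells.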

[14] = at 5.0 µM (retest, dose inferred, filed as 0.5)
[15] = at 50.0 µM (retest, dose inferred, filed as 5.0)

Measured: growth inhibition

O=C1C=CC(=Nc2ccc3c(c2)Cc2cc(Cl)ccc2-3)O1
active: [1]; at 33.0 µM 99% | [1]; at 100.0 µM 98% | [2]; at 1.2 µM 78% | [2]; at 3.7 µM 90% | [2]; at 11.0 µM 98% | [2]; at 33.0 µM 99% | [2]; at 100.0 µM 96% | [3]; at 33.0 µM 99% | [3]; at 100.0 µM 99% | [4]; at 11.0 µM 78% | [4]; at 33.0 µM 99% | [4]; [15] 99% | [4]; at 50.0 µM 99.5% | [4]; at 100.0 µM 96% | [5]; at 33.0 µM 99% | [5]; [15] 100% | [5]; at 50.0 µM 99% | [5]; at 100.0 µM 98% | [6]; at 11.0 µM 91% | [6]; at 33.0 µM 99% | [6]; at 100.0 µM 97% | [7]; [15] 100% | [7]; at 50.0 µM 99.5% | [8]; at 11.0 µM 96% | [8]; at 33.0 µM 99% | [8]; [15] 99% | [8]; at 50.0 µM 99.7% | [8]; at 100.0 µM 97% | [9]; at 11.0 µM 100% | [9]; at 33.0 µM 99% | [9]; at 100.0 µM 98% | [10]; at 11.0 µM 74% | [10]; at 33.0 µM 99% | [10]; at 100.0 µM 98% | [11]; at 11.0 µM 88% | [11]; at 33.0 µM 99% | [11]; at 100.0 µM 98% | [12]; [15] 99% | [12]; at 50.0 µM 84.2% | [13]; at 11.0 µM 95% | [13]; at 33.0 µM 99% | [13]; at 100.0 µM 97%
inactive: [1]; at 1.2 µM -3% | [1]; at 3.7 µM 10% | [1]; at 11.0 µM 56% | [3]; at 1.2 µM 2% | [3]; at 3.7 µM 20% | [3]; at 11.0 µM 68% | [4]; at 1.2 µM -1% | [4]; at 3.7 µM 24% | [4]; [14] 25% | [5]; at 1.2 µM 6% | [5]; at 3.7 µM 19% | [5]; [14] 34% | [5]; at 11.0 µM 68% | [6]; at 1.2 µM 10% | [6]; at 3.7 µM 32% | [7]; [14] 49% | [8]; at 1.2 µM 4% | [8]; at 3.7 µM 12% | [8]; [14] 7% | [9]; at 1.2 µM 5% | [9]; at 3.7 µM 28% | [10]; at 1.2 µM 9% | [10]; at 3.7 µM 21% | [11]; at 1.2 µM 11% | [11]; at 3.7 µM 48% | [12]; [14] 32% | [13]; at 1.2 µM 10% | [13]; at 3.7 µM 36%
